In PubChem BioAssay (NCATS):
Values joined by “and” are separate entries in the source; they are usually repeats but may differ in a detail not shown here. Equal entries are not always repeated. Results filed as inconclusive are left out. Values without a mark were called inactive. Active and inactive are the calls of the source. Calls come from the whole dose curve; as a rule, active = well fitted cell-killing curve with a large enough effect; inconclusive = small, poorly fitted or top-dose-only effect, or effect the other way; inactive = no such curve, though single readings can be large or run the other way.
Potency is the fitted concentration of half-maximal effect.

Experiment: Viability qHTS for spleen associated tyrosine kinase inhibitor (SYKi) drug resistant MV4-11 cells (AID 1963824); note: nearly all actives have a fitted effect of over 35% in size
Conditions: SYKi-resistant MV4-11 viability, CellTiter-Glo, 72 h; series mostly up to 45 µM; viability, % of control: at the top concentration
Summary of the method: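 SYK-inhibitor-resistant MV4-11 AML cells were seeded at 500 per well onto compound and cultured 72 hours (37 °C, 5% CO2). CellTiter-Glo was then added, and after 10 min at room temperature, luminescence gave viability.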
With `COC(=O)C1=C(C)NC(C)=C(C(=O)O[C@@H]2CCCN(Cc3ccccc3)C2)[C@@H]1c1cccc([N+](=O)[O-])c1` the Potency was 15 µM (active) and 13 µM (active).
For `N#Cc1ccc(COC[C@H]2O[C@@H](n3c(NCc4ccc(Cl)c(Cl)c4)nc4c(N)ncnc43)[C@H](O)[C@@H]2O)cc1`, the Potency was 2.52 µM (active) and 3.32 µM (active).
For `COCC(=O)O[C@]1(CCN(C)CCCc2nc3ccccc3[nH]2)CCc2cc(F)ccc2[C@@H]1C(C)C`, the Potency was 13.3 µM (active).
In the case of `Oc1c(Cl)cc(Cl)c(Cl)c1Cc1c(O)c(Cl)cc(Cl)c1Cl`, the Potency is reported as 5.96 µM (active).
For `Cc1c[nH]c(/C=C2\C(=O)Nc3ccccc32)c1CCC(=O)O`, the Potency was 1.16 µM (active) and 1.32 µM (active).
With `Cn1cc(C2=C(c3cn(C)c4cc([N+](=O)[O-])ccc34)C(=O)NC2=O)c2ccccc21` the Potency was 0.372 µM (active).
For `N#C/C(=C(/N)Sc1ccc(N)cc1)c1ccccc1C(F)(F)F`, the Potency was 7.42 µM (active).
In the case of `COC1CCN(C(=O)c2cc(Cc3n[nH]c(=O)c4ccccc34)ccc2F)CC1`, the Potency is reported as 14.8 µM (active).
For `N#C/C(=C1/SC[C@@H](c2ccc(Cl)cc2Cl)S1)n1ccnc1`, the Potency was 13.3 µM (active).
In the case of `C[C@]12CC[C@@H]3c4ccc(O)cc4CC[C@H]3[C@@H]1CC[C@@H]2O`, the Potency is reported as 14.8 µM (active).
In the case of `CSc1ccc2c(c1)N(CCC1CCCCN1C)c1ccccc1S2` (centres undefined), the Potency is reported as 13.3 µM (active).
For `N#CN1CCC[C@@H](n2nc(-c3ccc(Oc4ccc(F)cc4F)cc3)c(C(N)=O)c2N)C1`, the Potency was 18.6 µM (active).
In the case of `Nc1nc(N)c(-c2ccccc2)s1`, the “viability, % of control” value is reported as 93.8%.
With `COc1cc(-c2cc(-c3ccc(N4CCNCC4)cc3)cnc2C)cc(OC)c1OC` the Potency was 8.33 µM (active).
In the case of `Cc1nc(NC(=O)N2CCCC2C(N)=O)sc1-c1ccnc(C(C)(C)C(F)(F)F)c1` (centres undefined), the Potency is reported as 9.2 µM (active).
In the case of `COc1cc2c(cc1OC)-c1cc(=Nc3c(C)cc(C)cc3C)n(C)c(=O)n1CC2`, the Potency is reported as 10.6 µM (active).
In the case of `Cc1nnn(C)c1-c1cnc2c3ccc(C(C)(C)O)cc3n([C@H](c3ccccc3)C3CCOCC3)c2c1`, the Potency is reported as 0.003 µM (active).
With `CN(C)Cc1cccc(N=C(c2ccccc2)c2c(O)[nH]c3cc(C(N)=O)ccc23)c1` the Potency was 2.91 µM (active) and 1.18 µM (active).
In the case of `Cc1ccc(-n2c(C)cc(-c3nnc4n3CCCCC4)c2C)cc1`, the Potency is reported as 8.33 µM (active).
With `O=C1Nc2ccc(I)cc2/C1=C/c1cc(Br)c(O)c(Br)c1` the Potency was 14.8 µM (active).
In the case of `CCS(=O)(=O)CCn1c([N+](=O)[O-])cnc1C`, the “viability, % of control” value is reported as 75.4%.
With `Nc1nccn2c(C3CCC(C(=O)O)CC3)nc(-c3cc4cccc(Cl)c4[nH]3)c12` (centres undefined) the Potency was 580 nM (active) and 1.48 µM (active).
For `Cc1ccc(C(=O)OCc2ccc([C@@H](CN)C(=O)Nc3ccc4cnccc4c3)cc2)c(C)c1`, the Potency was 2.29 µM (active).
For `COc1ccc(-c2c(C)nn3c(NCCN4CCOCC4)cc(C)nc23)cc1OC`, the Potency was 9.2 µM (active).
In the case of `Cc1cc(F)c(C(=O)Nc2cccc(-c3nncn3C(C)C)n2)cc1-n1cnc(C2CC2)c1`, the Potency is reported as 5.25 µM (active).
In the case of `Cc1c(CN2CCC(Nc3ncnc4sc(CC(F)(F)F)cc34)CC2)ccc2c1cc(C#N)n2Cc1cn[nH]c1`, the Potency is reported as 0.468 µM (active).
For `O=c1[nH]c2cc(C(F)(F)F)c(N3CCOCC3)cc2n(CP(=O)(O)O)c1=O`, the “viability, % of control” value was 89.6%.
In the case of `CNC[C@H](O)[C@@H](O)[C@H](O)[C@H](O)CO`, the “viability, % of control” value is reported as 85.2%.
With `C[C@@]12C(=O)OC(=O)[C@]1(C)[C@H]1CC[C@@H]2O1` the Potency was 2.63 µM (active).
In the case of `CC(=O)C1CCC2C3CCC4=CC(=O)CCC4(C)C3CCC12C` (centres undefined), the Potency is reported as 9.34 µM (active).
In the case of `COC[C@@H](c1ccc(C(F)(F)F)cc1)N1CCN(C2(C)CCN(C(=O)c3c(C)ncnc3C)CC2)C[C@@H]1C`, the Potency is reported as 18.6 µM (active).
For `NC(=O)C1(N2CCCCC2)CCN(CCCN2c3ccccc3CCc3ccc(Cl)cc32)CC1`, the Potency was 8.41 µM (active).
In the case of `COC(=O)Nc1ccc(-c2nc(N3CCOCC3)c3cnn(C4CCN(C(=O)OC)CC4)c3n2)cc1`, the Potency is reported as 1.05 µM (active).
With `CCCS(=O)(=O)c1nc(NC2CC2)cc(-c2ccc3c(ccn3C3CC(C)(C)NC(C)(C)C3)c2)n1` the Potency was 1.11 µM (active).
In the case of `CCOC(=O)c1ccc(N)cc1`, the “viability, % of control” value is reported as 86.4%.
In the case of `CC(C)N(CCCNC(=O)Nc1ccc(C(C)(C)C)cc1)C[C@H]1O[C@@H](n2cc(Br)c3c(N)ncnc32)[C@H](O)[C@@H]1O`, the Potency is reported as 18.4 µM (active) and 7.42 µM (active).
With `CC(/C=C/[C@@H]1C[C@]1(C)c1ccc2c(c1)C(C)(C)CCC2(C)C)=C\C(=O)O` the Potency was 0.468 µM (active).
In the case of `O=C1OC(CN2CCOCC2)CN1/N=C/c1ccc([N+](=O)[O-])o1` (centres undefined), the Potency is reported as 8.41 µM (active).
In the case of `COC1CCC(N2C(=O)CNc3ncc(-c4ccc(C(C)(C)O)nc4)nc32)CC1` (centres undefined), the Potency is reported as 4.17 µM (active).
